Source: PubChem BioAssay (NCI)
Where “and” joins values, the source holds several entries; their conditions need not be identical. Identical values can stand only once. About 83,000 compounds went through this panel and 20% of them were active in at least one assay; those are over-represented in the sample as a whole.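 The test compound was applied at a single concentration to cells in 96-well plates for 48 hours, and percent growth was recorded.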 A number with no mark means an inactive call. Calls of active or inactive are those of the source. The calls were made as follows: active = growth percent below 10; inactive = the rest.

The compounds below were run on HL-60(TB) leukemia (assay: NCI-60 one-dose screen, 48 h (100 = growth as untreated, 0 = no growth, -100 = all killed)). Conditions: 10 µM unless noted.
For `CC/C(=C(\c1ccccc1)c1ccc(OCCNC)cc1)c1ccccc1`, the growth was 6.56% (active). In the case of `COc1ccc(Cn2cc3c(c2-c2ccccc2)CCc2cncnc2-3)cc1`, the growth is reported as 15.2%. `OB(O)c1ccccc1` gave a growth of 98.1%. `COC(C(=O)[C@@H](O)[C@@H](C)O)[C@@H]1Cc2cc3cc(O[C@H]4C[C@@H](O[C@H]5C[C@@H](O)[C@H](O)C(C)O5)[C@H](O)C(C)O4)c(C)c(O)c3c(O)c2C(=O)[C@H]1O[C@H]1C[C@@H](O[C@H]2C[C@@H](O[C@H]3C[C@@H](O)[C@H](OC)C(C)O3)[C@@H](O)C(C)O2)[C@H](O)C(C)O1` (stereo partly drawn) was tested, and the growth was -5.47% (active). `CCC[C@H](N[C@@H](C)C(=O)N1[C@H](C(=O)O)C[C@@H]2CCCC[C@@H]21)C(=O)OCC` was tested, and the growth was 116%. In the case of `C[C@@H](CO)[C@@H]1CCC=C2CC[C@]3(C)[C@H](CC[C@@H]4[C@@]5(C)CCCNC(C)(C)[C@@H]5CC[C@]43C)[C@H]21`, the growth is reported as -6.22% (active). With `O=C(O)C1C2CC3C(OC(=O)C31)C2Br` (stereo not drawn) the growth was 97% and 103%. For `C=CCn1c(SCC(=O)Nc2ccc(C(=O)/C=C/c3cc(OC)c(OC)c(OC)c3)cc2)nnc1-c1ccccc1`, the growth was 71.8%. `O=C(/C=C/c1cccc(Cl)c1)OCc1ccc2cc1OCC#C/C=C\C#CCO2` gave a growth of 81.8%. For `COc1ccc(-c2n[nH]nc2-c2cc(OC)c(OC)c(OC)c2)cc1`, the growth was -8.64% (active). Compound `CCOC(=O)c1c(SC)nn(-c2cc(=O)[nH]c3ccc(Br)cc23)c1N` has a growth of 103%. In the case of `COc1ccc(-c2noc(N)c2-c2cc(OC)c3c(c2)OCO3)cc1`, the growth is reported as -29.4% (active). For `Cc1ccc2c(c1)/C(=N\N=C/c1cn(C(C)C)c3ccccc13)C(=O)N2`, the growth was -33.3% (active). For `CN1CCN(CC#CCNC(=O)[C@]23CCC(C)(C)C[C@H]2C2=CC[C@@H]4[C@@]5(C)Cc6c([nH]c7ccccc67)C(C)(C)[C@@H]5CC[C@@]4(C)[C@]2(C)CC3)CC1`, the growth was 49.4%. In the case of `NCCOc1ncccc1/C=C1\c2ccccc2-c2ccc([N+](=O)[O-])cc21`, the growth is reported as -41.7% (active). For `Cc1ccc(NC2=CC(=O)C(=O)c3ccccc32)c(C)c1`, the growth was 38%. In the case of `NC(=S)c1c(N)n(C2OC(CO)C(O)C2O)c2ncnc(N)c12` (stereo not drawn), the growth is reported as -43.6% (active). `CC1=C[C@H]2c3c(c(O)c(O)c4oc5cc(O)cc(O)c5c(=O)c34)[C@H](c3cc(O)c(O)c4oc5cc(O)cc(O)c5c(=O)c34)[C@H]2C(C)(C)C1` was tested, and the growth was 2.23% (active) and -3.82% (active). Work on `COc1cc(Nc2nc(N[C@H]3CCCC[C@@H]3N)nc3cc[nH]c(=O)c23)cc(OC)c1` yielded a growth of 16.2%. `Cc1c(C(=O)NCCCc2ccccc2)sc2ncc(-c3ccc(Br)cc3)n12` was tested, and the growth was 90.1%. `C=C1C(=O)O[C@H]2[C@H]1CC/C(COC(=O)NCc1cc[nH]c1)=C\CC[C@@]1(C)O[C@@H]21` was tested, and the growth was -6.94% (active). In the case of `CCCCCC(=O)OCCC1CCCCC1`, the growth is reported as 109%. In the case of `Oc1ccc(Cl)cc1Cc1cc(Cl)ccc1O`, the growth is reported as 33.8%. With `Cn1c(=O)cc(NC(=O)CN2CCN(c3cc4c(cc3F)c(=O)c(C(=O)O)cn4C3CC3)CC2)[nH]c1=O` the growth was 98.2%. For `O=C(NCCNc1nccc(-c2c(-c3cccc(O)c3)nc3sccn23)n1)c1cccc(C(F)(F)F)c1`, the growth was 95.5%. In the case of `O=C(Nc1ccc(CN2CCOCC2)cc1)c1ccc(-c2cc(Cl)ccc2Cl)o1`, the growth is reported as 28.8%. `COc1ccc2c(c1)C(=O)/C(=C/c1ccccn1)CC2` gave a growth of 75.5%. `O=[N+]([O-])c1ccc(Sc2ccncn2)c([N+](=O)[O-])c1` was tested, and the growth was 16.8%.
